Data as given in PubChem BioAssay.
Calls of active or inactive are those of the source.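 How the source made its calls, unless noted: active means compounds that lower viability of the colon cancer cells in the luminescence readout, with no numeric limit stated; inactive means the rest.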

How the values were obtained:
[1] = stimulators of insulin release from INS-1E, primary screen, cell-based, 5 mM glucose, NPC library (AID 1117329;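 active means compound raises insulin release from rat beta cells at 5 mM glucose, no numeric limit stated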); conditions: rat INS-1E insulin secretion, at 10 µM, stronger effect = higher value
[2] = growth inhibition of GSK3B-pretreated HCT116 cells – cell-based, CellTiter-Glo, 0.2 to 20 µM (AID 1117336;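 active means compounds lowering colon cancer cell viability after pretreatment blocking the GSK3B kinase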); conditions: HCT116 viability after GSK3B inhibitor, at 20 µM, stronger effect = higher value
[3] = inhibition of endothelial tube formation, primary screen, imaging, VEGF stimulated, CD31 staining, tube area, NPC library (AID 1117340;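 active means compound that reduces growth-factor-driven endothelial tube area in a mixed cell culture, no cutoff stated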); conditions: VEGF-stimulated ADSC/ECFC co-culture, at 10 µM, stronger effect = higher value
[4] = glucagon-like peptide 1 release enhancers, primary assay, NCI-H716 cell line, NPC library (AID 1117341;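 active means compound raises GLP1 secretion from the human gut endocrine cells, with no numeric limit stated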); conditions: NCI-H716 cells, at 10 µM, stronger effect = higher value
[5] = HCT116 colon cancer cell growth inhibition, primary screen, CellTiter-Glo luminescence, NPC library (AID 1117342;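 active means compounds that lower survival of HCT116 colon cancer cells in the luminescence readout, no numeric limit stated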); conditions: at 20 µM (top of the series)
[6] = CellTiter-Glo luminescent readout of SW480 viability loss, NPC library primary (AID 1117343); conditions: CellTiter-Glo luminescence; at 20 µM (top of the series)
[7] = decreased DLD-1 cellular survival, CellTiter-Glo luminescent readout, NPC compound collection, primary HTS (AID 1117346;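 active means compounds that lower survival of DLD-1 colon cancer cells in the luminescence readout, no cutoff given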); conditions: DLD-1 viability, CellTiter-Glo luminescence; at 20 µM (top of the series)
[8] = target: 6-phosphogluconate dehydrogenase, decarboxylating (Homo sapiens) (UniProt P52209); assay: 6PGD enzyme inhibitors, primary screen, biochemical, human, recombinant enzyme, NADPH absorbance (AID 1159550;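 active means at least 20% inhibition of 6-phosphogluconate dehydrogenase activity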); conditions: recombinant 6PGD, NADPH absorbance 341 nm; at 10 µM; stronger effect = higher value
[9] = differential killing of epithelial or mesenchymal cells, primary screen, imaging, PC-3E GFP, TEM4-18 mCherry, co-culture (AID 1345086;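 active means compounds killing one labelled cell type while sparing the other, by normalised counts and ratio limits, not self-fluorescent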;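 on all read-outs here: cells exposed to compound for 72 h before imaging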;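 on red/green cell ratio (normalised): normalised mesenchymal count divided by normalised epithelial count so high means epithelial killing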); conditions: imaging cell counts, at 1 µM; for red/green cell ratio (normalised): actives lie on both sides, counts scaled to control wells, 1 = unselective
[10] = measured here: epithelial PC-3E GFP cell survival
[11] = measured here: mesenchymal TEM4-18 mCherry cell survival

6-phosphogluconate dehydrogenase, decarboxylating (Homo sapiens), sequence (P52209 whole entry, looked up): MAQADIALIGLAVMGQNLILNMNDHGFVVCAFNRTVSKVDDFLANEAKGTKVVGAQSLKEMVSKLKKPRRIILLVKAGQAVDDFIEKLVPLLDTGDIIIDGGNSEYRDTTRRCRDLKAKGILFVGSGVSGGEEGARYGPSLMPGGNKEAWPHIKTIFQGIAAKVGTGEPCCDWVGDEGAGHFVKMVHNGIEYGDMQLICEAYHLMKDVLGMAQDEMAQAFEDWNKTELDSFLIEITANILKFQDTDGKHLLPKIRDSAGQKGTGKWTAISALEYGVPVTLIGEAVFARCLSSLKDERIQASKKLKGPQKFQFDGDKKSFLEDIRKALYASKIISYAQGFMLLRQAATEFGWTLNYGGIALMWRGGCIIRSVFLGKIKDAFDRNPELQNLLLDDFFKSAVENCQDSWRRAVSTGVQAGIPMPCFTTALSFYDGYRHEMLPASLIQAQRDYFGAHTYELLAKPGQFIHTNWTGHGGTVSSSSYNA

Compound	insulin secretion stimulation [1]	viability decrease [2]	tube area decrease [3]	GLP1 secretion stimulation [4]	inhibition of viability [5]	viability decrease (inhibition) [6]	viability decrease (inhibition) [7]	inhibition [8]	red/green cell ratio (normalised) [9]	normalised cell number [9, 10]	normalised cell number [9, 11]
Cc1cc(CC(=O)O)n(C)c1C(=O)c1ccc(Cl)cc1	2.6% (inactive)	-27.2% (inactive)	15.1% (inactive)	-1.1% (inactive)	1.13% (inactive)	14.7% (inactive)	-17.6% (inactive)	-4.85% (inactive)	0.89 (inactive)	1.1	0.98
Cc1cc(C)nc(NS(=O)(=O)c2ccc(N)cc2)n1	0.4% (inactive)	-0.3% (inactive)	-24.8% (inactive)	1.6% (inactive)	-12.6% (inactive)	35.5% (inactive)	6.75% (inactive)	1.62% (inactive)	1.29 (inactive)	1.02	1.31
O=C(COc1ccc(Cl)cc1)N1CCN(Cc2ccc3c(c2)OCO3)CC1	2.3% (inactive)	54% (active)	3.4% (inactive)	0.1% (inactive)	53.7% (active)	56.1% (active)	52.6% (active)	11.5% (inactive)	0.96 (inactive)	0.94	0.9
CCC(=O)O[C@H]1[C@H](O[C@@H]2[C@@H](C)[C@H](O[C@H]3C[C@@](C)(OC)[C@@H](O)[C@H](C)O3)[C@@H](C)C(=O)O[C@H](CC)[C@@](C)(O)[C@H](O)[C@@H](C)C(=O)[C@H](C)C[C@@]2(C)O)O[C@H](C)C[C@@H]1N(C)C	-1.7% (inactive)	-28.1% (inactive)	5.5% (inactive)	-0.1% (inactive)	3.15% (inactive)	13.9% (inactive)	-12.4% (inactive)	1.5% (inactive)	1.04 (inactive)	1.08	1.12
CN1CCC(OC(c2ccccc2)c2ccccc2)CC1	6.2% (inactive)	-31.3% (inactive)	13.8% (inactive)	4.2% (inactive)	35.4% (inactive)	37.7% (inactive)	-6.7% (inactive)	10.6% (inactive)	1.14 (inactive)	1.05	1.2
CC(=O)Nc1ccccc1	1% (inactive)	-5.1% (inactive)	-10.1% (inactive)	2.1% (inactive)	2.3% (inactive)	25.2% (inactive)	3.55% (inactive)	-5.03% (inactive)	1.11 (inactive)	1.06	1.18
CCCCC(CC)CN=C(N)NC(N)=NCCCCCCN=C(N)NC(N)=NCC(CC)CCCC (stereo not given)	22.3% (active)	99.1% (active)	108% (active)	0% (inactive)	99.6% (active)	97% (active)	102% (active)	-3.86% (inactive)	0.85 (inactive)	1.19	1.01
Cc1c(Cl)cccc1Nc1ccccc1C(=O)O	2.1% (inactive)	-14.5% (inactive)	-8.8% (inactive)	3.6% (inactive)	35.6% (inactive)	68.1% (active)	93.6% (active)	-12.8% (inactive)	0.86 (inactive)	1.08	0.93
CN(C)CCCN1c2ccccc2Sc2ccc(C(F)(F)F)cc21	5.8% (inactive)	68.5% (active)	45.1% (active)	17.9% (inactive)	88.7% (active)	137% (active)	101% (active)	1.69% (inactive)	1.26 (inactive)	0.93	1.17
Nc1ccc(C(=O)NCC(=O)O)cc1	-1.1% (inactive)	-2.9% (inactive)	-2.1% (inactive)	2.6% (inactive)	-15.3% (inactive)	36.1% (inactive)	4.3% (inactive)	-8.81% (inactive)	1.12 (inactive)	1.03	1.15
Cc1ccc(C(C)C)cc2c(C)ccc1-2	-0.7% (inactive)	-28.6% (inactive)	15.5% (inactive)	-6.3% (inactive)	5.77% (inactive)	-9.4% (inactive)	-6.8% (inactive)	-19.1% (inactive)	0.74 (inactive)	1.25	0.92
Nc1ccc(C(=O)O)cc1	-1% (inactive)	2.35% (inactive)	-16.4% (inactive)	0.8% (inactive)	-6.1% (inactive)	13.3% (inactive)	-4.7% (inactive)	6.16% (inactive)	1 (inactive)	1.02	1.02
CCCCCCc1ccc(O)cc1O	9.8% (inactive)	65.4% (active)	30.7% (inactive)	4.2% (inactive)	41.8% (inactive)	84.1% (active)	56.2% (active)	-8.5% (inactive)	0.84 (inactive)	1.14	0.96
O=C(O)c1ccccc1O	-0.3% (inactive)	7.5% (inactive)	5.9% (inactive)	6% (inactive)	10.8% (inactive)	-3.3% (inactive)	-1.7% (inactive)	1.06% (inactive)	1.29 (inactive)	0.92	1.19
CCC(=O)c1c(O)cc(O)cc1O	3.7% (inactive)	-16.4% (inactive)	4.6% (inactive)	-2% (inactive)	21.1% (inactive)	21.5% (inactive)	2.4% (inactive)	8.94% (inactive)	0.9 (inactive)	1.06	0.96
